Results filed as inconclusive are left out. Unmarked numbers belong to inactive results. The call rests on the fitted dose curve; in most records, active means well fitted activation curve with a large enough effect; inconclusive means small, poorly fitted or top-dose-only effect; inactive means no such curve, though single readings can be large or run the other way.

This test is described as follows: qHTS assay for re-activators of p53 using a Luc reporter: Hit Validation with no p53 Expressed. Further: 0% is about no effect. The following applies: p53-null cells, luciferase reporter counter-screen; series mostly up to 46.1 µM; activity change, positive = activation: at the top concentration. The method, boiled down: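 Counter-screen of primary hits in a cell line not transfected with p53, in Opti-MEM with 10% FBS; compounds at several concentrations (10 mM stock, 1:5; top 46.1 µM in well), 24 h at 37 deg C, 5% CO2. Luminescence read after 10 min with Amplite reagent.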
With `O=C(c1ccco1)n1c(=S)nc2ccccn21`, the “activity change, positive = activation” value is 85.9%. As for `CCOC(=O)c1c(NC(=O)CN2CCCc3ccccc32)sc(C)c1C`, the “activity change, positive = activation” value was 75.3%. The figure for `COc1cc(CN2CCCCC2C(=O)Nc2ccc(Oc3ccccc3)nc2)ccc1O` (stereo not given) is 1.55%; for `CS(=O)(=O)N1CCC(C(=O)Nc2cc(Cl)c(Cl)cc2Cl)CC1` it is 29.4%; for `c1ccc(-n2ncc3c(N4CCCCC4)ncnc32)cc1` it is -18.3%. For `COc1cc(C2NC(=S)NC(O)(C(F)(F)F)C2C(=O)c2cccs2)cc(OC)c1O` (stereo not given), the “activity change, positive = activation” value was 5.29%.

For `CC1(C)Oc2ccc(NC(=O)C3COc4ccccc4O3)cc2O1` (stereo not given), the “activity change, positive = activation” value was 18%. To `CCC(=O)c1ccc(OC(=O)Cc2ccc(OC)cc2)cc1` belongs -69%; to `Cc1ccc(S(=O)(=O)NCC(=O)NCC(=O)N2CCC(C)CC2)cc1`, -34.7%; to `O=C(N/N=C(\c1ccccc1)c1cccnc1)c1cccc(F)c1`, 53.8%.

Consider `Cc1cc(NC(=O)c2ccc3c(c2)OCCO3)no1`, for which the “activity change, positive = activation” value is -8.07%. In the case of `Cc1ccc(C2C(C#N)=C(N)Oc3cc4c(cc32)OCO4)cc1` (stereo not given), the “activity change, positive = activation” value is 41%. For `c1ccc2sc(-c3ccc4c(c3)OCO4)nc2c1`, the “activity change, positive = activation” value is -24.1%. Take `COc1cc(NC(=O)CSCc2ccc(Cl)cc2)c(C(=O)O)cc1OC`: the “activity change, positive = activation” value is -44%. The figure for `CCCCn1c(/C=N/Nc2nc3ccccc3[nH]2)nc2ccccc21` is 87%; for `O=C(N/N=C/c1ccccc1O)C1CC(=O)N(c2ccc(Cl)cc2)C1` (stereo not given) it is 24.7%. Consider `Cc1ccc(NC(=O)Nc2ccccc2)c(Br)c1`, for which the “activity change, positive = activation” value is -27.1%. To `O=C(Nc1cnc2ccccc2c1)C1COc2ccccc2O1` (stereo not given) belongs 28.8%; to `CN(C(=O)CSc1nnc(-c2ccco2)o1)C1CCCCC1`, -25.1%; to `C=CCn1c(C)cc(C(=O)COC(=O)c2ccc(N)c([N+](=O)[O-])c2)c1C`, -12.9%.
